Here are results for 28 compounds from PubChem BioAssay AID2315 (National Center for Advancing Translational Sciences (NCATS), 2010).

The whole screen tested about 290,000 compounds, of which about 27,000 (9.3%) were called active. Only a selection was taken, and actives are over-represented in it overall. Values without a mark were called inactive. Cut-off read from the data, not from the text of the source: active = inhibition mostly above about 28% (no sharp cut-off); inactive = mostly below about 43%.

This assay in a line: A qHTS for Small Molecule Inhibitors of Shiga Toxin. Note: 0% is about no effect. The following applies: Vero cells, Shiga toxin protein synthesis inhibition reporter; at 38.7 µM, stronger effect = higher value. (Quantitative high-throughput screening tests each substance at several concentrations.)
What is called inhibition is the relative decrease from the control value, in per cent. Turning to `O=c1[nH]c2cccnc2n1-c1ccc([N+](=O)[O-])cc1`, the inhibition is 6.32%. The figure for `O=C(Nc1ccc(OCC(=O)N2CCOCC2)cc1)c1cc(F)c(F)cc1Cl` is 24.7%; for `COc1cc(OC)c2c(C)cc(=O)oc2c1C(CCN1CCCCC1)c1ccc(N(C)C)cc1` (stereo not drawn) it is -4.37%; for `COc1ccc(/C(C)=N/NC(=O)c2ccc3nc[nH]c3c2)cc1` it is -11.9%. For the compound `CN(CCC(=O)Nc1cc(S(=O)(=O)N(C)C)ccc1Cl)CC(=O)Nc1ccc(F)cc1`, the inhibition is 1.75%. For `Cc1cccc(NC(=S)N2CCC(c3nc4ccccc4s3)CC2)c1`, the inhibition was -9.34%. For `CC1CCN(c2c(NCc3ccc(C(=O)NCc4ccccc4)cc3)c(=O)c2=O)CC1` the value was -6.77%; for `Cc1ccccc1-c1nc(C#N)c(NCc2ccco2)o1`, 71.9%; for `Cc1ccc(-c2csc(-c3c[nH]c4ccccc34)n2)cc1`, 111% (active). For `CC(=O)c1cccc(OCc2cc(C(=O)NC(C)Cc3cccnc3)no2)c1` (stereo not drawn) the value was 36.9%; for `Cc1ccc(-c2csc(NC(=O)Cc3cccs3)n2)cc1C`, 37.6%. Turning to `O=c1oc2ccccc2c(CNc2ccccc2)c1[N+](=O)[O-]`, the inhibition was 11.8%. Consider `O=C(CCc1ccccc1F)N1CCN(c2ccccc2)CC1`, for which the inhibition is -0.211%. On to `Cc1ccc(-n2nc3c(c2NC(=O)c2ccc4c(c2)OCO4)CSC3)c(C)c1`, for which the inhibition was 1.3%. On to `CC(=O)Nc1ccc(S(=O)(=O)NNC(=O)CCc2ccccc2)cc1`, for which the inhibition is -3.14%. On to `CC1(C)C2CC=C(/C=N/NC(=O)c3ccc(Cl)cc3)C1C2` (stereo not drawn), for which the inhibition was 30.5%.

`COc1ccc(NC(=O)c2sc(N)nc2-c2ccccc2)cc1`: the inhibition was 9.77%. With `COc1ccc(CCNC(=O)c2ccccc2-c2ccccc2C(=O)O)cc1OC`, the inhibition is -1.45%. Regarding `Cc1ccc(NC(=O)Cc2nnc(SCC(=O)Nc3nncs3)n2C)cc1`, the inhibition is -6.25%. For `COc1cc(/C=N/O)ccc1OCc1ccc([N+](=O)[O-])cc1`, the inhibition is 82.1% (active).

As for `COc1ccc(-n2nnnc2-c2nc3ccccc3s2)cc1`, the inhibition is 77.2% (active). Turning to `CCCCOc1ccc(-c2nnc(-c3ccco3)o2)cc1`, the inhibition is 85.9% (active). With `Cc1sc2ncn(CC(=O)NCCN(C)C)c(=O)c2c1S(=O)(=O)N1CCC(C)CC1`, the inhibition was 106% (active). As to `COCCNC(=S)c1ccc(OC)cc1`, the inhibition was 13%. With `C[C@H](NC(=O)c1nc[nH]c1C(=O)NCC(=O)OC(C)(C)C)c1ccccc1`, the inhibition was -2.69%. As for `COc1ccccc1N1N=C(c2cccs2)CC1c1ccccc1` (stereo not drawn), the inhibition is 36.3% (active).

For `COc1cc(NS(=O)(=O)c2ccc(NC(=S)NC(=O)c3ccc(Br)cc3)cc2)ncn1`, the inhibition was -2.95%.

For the compound `COc1ccc(NC(=O)C2C3CCC(O3)C2C(=O)O)cc1OC` (stereo not drawn), the inhibition was -5.78%.
